# Results from ChEMBL document CHEMBL1961873, “Compounds: GSK PKIS; Assays: Nanosyn kinase panel” (2012).
# Key:
# [1] = target: Fibroblast growth factor receptor 4 (Homo sapiens) (UniProt P22455); conditions: at 1 µM;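 further: reported figure is the averaged percent inhibition of FGFR4, from the GSK PKIS kinase screening panel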
# [2] = target: Tyrosine-protein kinase Fgr (Homo sapiens) (UniProt P09769); conditions: at 0.1 µM
# [3] = target: Tyrosine-protein kinase Fgr (Homo sapiens) (UniProt P09769); conditions: at 1 µM
# [4] = target: Vascular endothelial growth factor receptor 1 (Homo sapiens) (UniProt P17948); conditions: at 0.1 µM
# [5] = target: Vascular endothelial growth factor receptor 1 (Homo sapiens) (UniProt P17948); conditions: at 1 µM
# [6] = target: Receptor-type tyrosine-protein kinase FLT3 (Homo sapiens) (UniProt P36888); conditions: at 0.1 µM
# [7] = target: Receptor-type tyrosine-protein kinase FLT3 (Homo sapiens) (UniProt P36888); conditions: at 1 µM
# [8] = system: T1, Receptor-type tyrosine-protein kinase FLT3 (Homo sapiens), P36888 [D835Y]; conditions: at 0.1 µM
# T1 sequence (whole entry): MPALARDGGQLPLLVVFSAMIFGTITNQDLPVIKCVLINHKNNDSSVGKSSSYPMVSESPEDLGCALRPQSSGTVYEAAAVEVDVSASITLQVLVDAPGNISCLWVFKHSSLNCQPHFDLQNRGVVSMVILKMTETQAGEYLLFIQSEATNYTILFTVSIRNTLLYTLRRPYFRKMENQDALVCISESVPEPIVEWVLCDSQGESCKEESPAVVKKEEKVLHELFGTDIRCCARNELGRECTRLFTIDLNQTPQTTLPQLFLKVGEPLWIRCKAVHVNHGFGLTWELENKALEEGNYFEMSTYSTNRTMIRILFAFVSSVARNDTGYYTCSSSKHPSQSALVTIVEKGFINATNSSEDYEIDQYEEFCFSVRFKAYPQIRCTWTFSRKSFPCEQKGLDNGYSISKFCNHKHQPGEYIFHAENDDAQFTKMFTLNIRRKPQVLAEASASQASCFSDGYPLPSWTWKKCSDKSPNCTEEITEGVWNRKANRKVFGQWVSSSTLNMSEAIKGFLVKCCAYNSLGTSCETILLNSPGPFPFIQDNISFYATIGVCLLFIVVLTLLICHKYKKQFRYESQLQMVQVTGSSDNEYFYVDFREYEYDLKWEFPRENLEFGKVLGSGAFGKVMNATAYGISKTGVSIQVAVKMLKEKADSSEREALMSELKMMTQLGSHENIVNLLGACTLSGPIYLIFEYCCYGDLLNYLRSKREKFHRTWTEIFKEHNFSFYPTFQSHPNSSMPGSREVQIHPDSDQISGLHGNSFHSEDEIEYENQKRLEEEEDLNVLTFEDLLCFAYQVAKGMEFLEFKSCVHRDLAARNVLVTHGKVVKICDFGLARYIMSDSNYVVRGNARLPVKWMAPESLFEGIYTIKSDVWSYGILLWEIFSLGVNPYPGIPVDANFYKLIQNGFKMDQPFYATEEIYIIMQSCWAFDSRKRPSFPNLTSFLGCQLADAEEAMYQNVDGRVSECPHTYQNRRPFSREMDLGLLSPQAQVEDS
# [9] = target: Non-receptor tyrosine-protein kinase TYK2 (Homo sapiens) (UniProt P29597); conditions: at 1 µM;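 further: values are mean percent inhibition of TYK2 kinase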
# [10] = target: T2, Tyrosine-protein kinase receptor TYRO3 (Homo sapiens) (UniProt Q06418); conditions: at 0.1 µM
# T2 sequence (whole entry): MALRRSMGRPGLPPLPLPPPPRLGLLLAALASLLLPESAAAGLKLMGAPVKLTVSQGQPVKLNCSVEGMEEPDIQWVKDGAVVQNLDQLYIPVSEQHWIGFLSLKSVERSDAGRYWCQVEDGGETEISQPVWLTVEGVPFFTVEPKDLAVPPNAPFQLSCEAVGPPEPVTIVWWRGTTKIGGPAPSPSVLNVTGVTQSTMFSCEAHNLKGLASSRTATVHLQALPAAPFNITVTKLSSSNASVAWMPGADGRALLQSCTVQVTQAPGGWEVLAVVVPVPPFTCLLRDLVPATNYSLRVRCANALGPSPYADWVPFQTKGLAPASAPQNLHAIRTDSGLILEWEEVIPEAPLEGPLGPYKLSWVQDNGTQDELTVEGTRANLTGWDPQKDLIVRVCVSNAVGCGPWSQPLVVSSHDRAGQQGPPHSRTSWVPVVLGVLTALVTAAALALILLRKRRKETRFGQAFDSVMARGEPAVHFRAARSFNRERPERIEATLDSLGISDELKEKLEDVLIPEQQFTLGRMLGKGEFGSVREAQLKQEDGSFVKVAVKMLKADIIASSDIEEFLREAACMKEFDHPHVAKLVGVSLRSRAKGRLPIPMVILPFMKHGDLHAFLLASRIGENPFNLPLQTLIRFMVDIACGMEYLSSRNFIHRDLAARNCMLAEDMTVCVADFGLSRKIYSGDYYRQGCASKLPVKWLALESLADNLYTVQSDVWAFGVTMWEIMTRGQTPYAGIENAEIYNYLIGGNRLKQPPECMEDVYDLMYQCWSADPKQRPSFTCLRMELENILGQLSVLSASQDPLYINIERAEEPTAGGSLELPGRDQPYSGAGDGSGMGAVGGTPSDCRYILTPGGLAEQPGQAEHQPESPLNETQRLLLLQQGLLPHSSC
# [11] = target: T2, Tyrosine-protein kinase receptor TYRO3 (Homo sapiens); conditions: at 1 µM
# [12] = target: Tyrosine-protein kinase Yes (Homo sapiens) (UniProt P07947); conditions: at 0.1 µM
# [13] = target: Tyrosine-protein kinase Yes (Homo sapiens) (UniProt P07947); conditions: at 1 µM
# [14] = target: T3, Tyrosine-protein kinase ZAP-70 (Homo sapiens) (UniProt P43403); conditions: at 1 µM
# T3 sequence (whole entry): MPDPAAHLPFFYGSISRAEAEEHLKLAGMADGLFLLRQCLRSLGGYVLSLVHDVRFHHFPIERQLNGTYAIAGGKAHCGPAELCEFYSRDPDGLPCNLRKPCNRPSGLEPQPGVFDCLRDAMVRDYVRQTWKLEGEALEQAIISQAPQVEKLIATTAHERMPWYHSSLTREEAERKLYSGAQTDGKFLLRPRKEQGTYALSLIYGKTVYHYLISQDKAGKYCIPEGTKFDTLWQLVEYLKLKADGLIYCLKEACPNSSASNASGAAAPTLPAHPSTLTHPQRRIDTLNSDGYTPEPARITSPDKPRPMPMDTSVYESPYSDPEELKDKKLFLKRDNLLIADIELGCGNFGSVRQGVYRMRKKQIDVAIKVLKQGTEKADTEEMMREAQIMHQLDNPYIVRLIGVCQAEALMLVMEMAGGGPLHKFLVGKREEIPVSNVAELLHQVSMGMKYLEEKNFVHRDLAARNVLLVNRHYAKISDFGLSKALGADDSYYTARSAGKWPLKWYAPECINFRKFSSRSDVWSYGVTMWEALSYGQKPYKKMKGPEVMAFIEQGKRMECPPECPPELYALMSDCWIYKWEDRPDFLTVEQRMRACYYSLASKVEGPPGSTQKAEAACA
# [15] = target: Serine/threonine-protein kinase B-raf (Homo sapiens) (UniProt P15056); conditions: at 0.1 µM
# [16] = target: Serine/threonine-protein kinase B-raf (Homo sapiens) (UniProt P15056); conditions: at 1 µM
# [17] = system: Serine/threonine-protein kinase B-raf (Homo sapiens), P15056 [V600E]; conditions: at 0.1 µM
# [18] = system: Serine/threonine-protein kinase B-raf (Homo sapiens), P15056 [V600E]; conditions: at 1 µM
# [19] = target: RAF proto-oncogene serine/threonine-protein kinase (Homo sapiens) (UniProt P04049); conditions: at 0.1 µM;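 further: values are mean CRAF kinase inhibition from profiling of the GSK Published Kinase Inhibitor Set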
# [20] = target: T3, Tyrosine-protein kinase ZAP-70 (Homo sapiens); conditions: at 0.1 µM
# Chain of Tyrosine-protein kinase Fgr (Homo sapiens) (P09769 2-529 limits assumed): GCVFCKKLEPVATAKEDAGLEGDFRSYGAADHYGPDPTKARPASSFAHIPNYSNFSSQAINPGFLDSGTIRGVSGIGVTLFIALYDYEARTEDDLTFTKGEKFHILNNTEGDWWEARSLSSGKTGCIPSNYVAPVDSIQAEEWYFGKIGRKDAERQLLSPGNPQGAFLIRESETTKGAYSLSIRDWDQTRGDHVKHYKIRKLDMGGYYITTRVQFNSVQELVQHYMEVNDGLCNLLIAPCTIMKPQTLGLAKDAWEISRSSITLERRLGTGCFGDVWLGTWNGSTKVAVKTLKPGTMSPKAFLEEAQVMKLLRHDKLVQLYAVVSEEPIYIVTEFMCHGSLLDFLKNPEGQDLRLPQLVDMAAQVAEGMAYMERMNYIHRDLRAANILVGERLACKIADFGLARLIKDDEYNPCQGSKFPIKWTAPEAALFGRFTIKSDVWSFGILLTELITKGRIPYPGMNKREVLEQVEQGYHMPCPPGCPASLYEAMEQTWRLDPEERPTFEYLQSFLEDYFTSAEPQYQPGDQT
# Chain of Tyrosine-protein kinase Yes (Homo sapiens) (P07947 2-543 limits assumed): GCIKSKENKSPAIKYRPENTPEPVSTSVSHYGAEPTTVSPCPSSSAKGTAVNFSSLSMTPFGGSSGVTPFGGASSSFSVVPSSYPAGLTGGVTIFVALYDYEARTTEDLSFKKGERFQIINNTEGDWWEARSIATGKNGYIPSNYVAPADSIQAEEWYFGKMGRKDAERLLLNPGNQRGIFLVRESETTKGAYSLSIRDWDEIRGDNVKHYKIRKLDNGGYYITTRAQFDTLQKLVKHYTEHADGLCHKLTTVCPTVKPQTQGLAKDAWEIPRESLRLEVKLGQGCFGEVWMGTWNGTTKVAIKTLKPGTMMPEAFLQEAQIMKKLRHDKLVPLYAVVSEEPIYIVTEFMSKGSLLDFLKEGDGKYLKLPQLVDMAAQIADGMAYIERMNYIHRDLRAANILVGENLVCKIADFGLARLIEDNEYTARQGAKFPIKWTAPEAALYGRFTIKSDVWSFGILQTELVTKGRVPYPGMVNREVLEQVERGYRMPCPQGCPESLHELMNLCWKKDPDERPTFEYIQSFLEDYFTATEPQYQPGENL
# Chain of Fibroblast growth factor receptor 4 (Homo sapiens) (P22455 22-802 limits assumed): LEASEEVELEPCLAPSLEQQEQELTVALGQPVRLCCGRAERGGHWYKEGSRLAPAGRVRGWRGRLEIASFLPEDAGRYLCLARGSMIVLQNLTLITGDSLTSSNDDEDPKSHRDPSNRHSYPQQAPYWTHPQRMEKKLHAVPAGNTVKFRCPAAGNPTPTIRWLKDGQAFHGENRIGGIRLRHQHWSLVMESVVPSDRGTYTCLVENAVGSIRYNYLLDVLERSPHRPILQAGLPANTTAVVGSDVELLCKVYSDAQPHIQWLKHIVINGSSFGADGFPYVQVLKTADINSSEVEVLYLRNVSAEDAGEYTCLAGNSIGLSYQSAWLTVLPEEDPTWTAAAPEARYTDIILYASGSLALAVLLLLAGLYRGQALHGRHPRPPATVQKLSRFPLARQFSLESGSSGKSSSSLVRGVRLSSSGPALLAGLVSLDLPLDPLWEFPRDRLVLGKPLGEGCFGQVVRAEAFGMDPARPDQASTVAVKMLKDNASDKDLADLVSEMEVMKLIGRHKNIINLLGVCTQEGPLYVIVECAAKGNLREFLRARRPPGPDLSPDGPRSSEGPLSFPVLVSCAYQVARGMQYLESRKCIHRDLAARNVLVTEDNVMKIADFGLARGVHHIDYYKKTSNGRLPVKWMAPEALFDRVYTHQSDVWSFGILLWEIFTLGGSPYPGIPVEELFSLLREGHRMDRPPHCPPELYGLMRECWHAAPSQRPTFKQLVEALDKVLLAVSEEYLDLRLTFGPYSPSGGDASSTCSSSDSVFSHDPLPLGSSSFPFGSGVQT
# Chain of Vascular endothelial growth factor receptor 1 (Homo sapiens) (P17948 whole entry): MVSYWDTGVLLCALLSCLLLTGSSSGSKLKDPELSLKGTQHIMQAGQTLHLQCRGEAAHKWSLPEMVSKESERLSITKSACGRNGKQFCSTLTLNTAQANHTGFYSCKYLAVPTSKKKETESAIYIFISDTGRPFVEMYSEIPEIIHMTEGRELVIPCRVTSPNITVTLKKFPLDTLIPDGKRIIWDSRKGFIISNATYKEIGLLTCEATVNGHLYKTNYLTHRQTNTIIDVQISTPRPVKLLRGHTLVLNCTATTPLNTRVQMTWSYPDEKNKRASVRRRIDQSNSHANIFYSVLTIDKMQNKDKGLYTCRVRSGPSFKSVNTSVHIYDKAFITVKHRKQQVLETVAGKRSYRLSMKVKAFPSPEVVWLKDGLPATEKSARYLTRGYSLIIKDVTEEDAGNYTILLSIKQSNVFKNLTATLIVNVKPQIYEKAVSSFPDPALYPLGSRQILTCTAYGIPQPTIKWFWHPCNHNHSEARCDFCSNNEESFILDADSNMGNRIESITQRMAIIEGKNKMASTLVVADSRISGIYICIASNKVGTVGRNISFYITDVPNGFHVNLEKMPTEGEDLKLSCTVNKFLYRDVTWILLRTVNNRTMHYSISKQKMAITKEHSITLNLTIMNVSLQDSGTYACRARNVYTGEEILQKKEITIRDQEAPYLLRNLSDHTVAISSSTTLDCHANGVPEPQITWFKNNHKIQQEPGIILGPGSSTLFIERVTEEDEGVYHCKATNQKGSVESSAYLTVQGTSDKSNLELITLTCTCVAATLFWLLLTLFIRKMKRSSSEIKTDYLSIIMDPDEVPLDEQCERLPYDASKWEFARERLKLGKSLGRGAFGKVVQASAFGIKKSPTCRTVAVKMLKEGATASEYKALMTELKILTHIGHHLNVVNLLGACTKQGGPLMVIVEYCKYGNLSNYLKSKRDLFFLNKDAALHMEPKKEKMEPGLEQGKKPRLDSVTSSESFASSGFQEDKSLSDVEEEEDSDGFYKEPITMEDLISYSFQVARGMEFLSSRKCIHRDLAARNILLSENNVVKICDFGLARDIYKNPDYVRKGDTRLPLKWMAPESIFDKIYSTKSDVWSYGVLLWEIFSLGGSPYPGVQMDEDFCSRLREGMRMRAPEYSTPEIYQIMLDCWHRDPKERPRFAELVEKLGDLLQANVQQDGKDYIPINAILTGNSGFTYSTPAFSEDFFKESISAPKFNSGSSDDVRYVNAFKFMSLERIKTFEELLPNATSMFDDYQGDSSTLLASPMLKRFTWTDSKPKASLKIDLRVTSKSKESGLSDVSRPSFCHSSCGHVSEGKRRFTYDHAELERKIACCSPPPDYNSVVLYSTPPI
# Chain of Serine/threonine-protein kinase B-raf (Homo sapiens) (P15056 whole entry): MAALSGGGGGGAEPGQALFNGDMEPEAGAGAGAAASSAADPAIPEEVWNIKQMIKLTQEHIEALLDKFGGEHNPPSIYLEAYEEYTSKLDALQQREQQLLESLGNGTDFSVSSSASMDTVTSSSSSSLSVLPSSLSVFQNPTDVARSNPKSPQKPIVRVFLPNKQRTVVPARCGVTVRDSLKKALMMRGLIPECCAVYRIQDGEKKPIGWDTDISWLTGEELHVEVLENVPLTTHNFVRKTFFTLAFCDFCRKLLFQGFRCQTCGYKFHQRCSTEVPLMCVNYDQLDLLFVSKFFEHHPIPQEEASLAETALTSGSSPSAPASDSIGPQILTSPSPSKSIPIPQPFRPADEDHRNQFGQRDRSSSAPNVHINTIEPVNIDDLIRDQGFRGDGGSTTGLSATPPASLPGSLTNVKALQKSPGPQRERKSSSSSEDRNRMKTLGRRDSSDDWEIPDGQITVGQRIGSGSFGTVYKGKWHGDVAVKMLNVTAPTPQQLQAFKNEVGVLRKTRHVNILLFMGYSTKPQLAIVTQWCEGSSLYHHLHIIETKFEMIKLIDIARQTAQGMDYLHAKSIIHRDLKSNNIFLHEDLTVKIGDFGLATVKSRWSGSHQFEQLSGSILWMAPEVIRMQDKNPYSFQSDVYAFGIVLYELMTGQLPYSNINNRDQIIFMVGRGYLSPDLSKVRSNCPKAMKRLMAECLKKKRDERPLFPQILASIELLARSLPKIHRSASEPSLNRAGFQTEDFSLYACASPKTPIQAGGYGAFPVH
# Chain of Serine/threonine-protein kinase B-raf (Homo sapiens), P15056 [V600E] (P15056 whole entry V600E): as the sequence (P15056 whole entry) above, with V600E counted along it
# Chain of RAF proto-oncogene serine/threonine-protein kinase (Homo sapiens) (P04049 whole entry): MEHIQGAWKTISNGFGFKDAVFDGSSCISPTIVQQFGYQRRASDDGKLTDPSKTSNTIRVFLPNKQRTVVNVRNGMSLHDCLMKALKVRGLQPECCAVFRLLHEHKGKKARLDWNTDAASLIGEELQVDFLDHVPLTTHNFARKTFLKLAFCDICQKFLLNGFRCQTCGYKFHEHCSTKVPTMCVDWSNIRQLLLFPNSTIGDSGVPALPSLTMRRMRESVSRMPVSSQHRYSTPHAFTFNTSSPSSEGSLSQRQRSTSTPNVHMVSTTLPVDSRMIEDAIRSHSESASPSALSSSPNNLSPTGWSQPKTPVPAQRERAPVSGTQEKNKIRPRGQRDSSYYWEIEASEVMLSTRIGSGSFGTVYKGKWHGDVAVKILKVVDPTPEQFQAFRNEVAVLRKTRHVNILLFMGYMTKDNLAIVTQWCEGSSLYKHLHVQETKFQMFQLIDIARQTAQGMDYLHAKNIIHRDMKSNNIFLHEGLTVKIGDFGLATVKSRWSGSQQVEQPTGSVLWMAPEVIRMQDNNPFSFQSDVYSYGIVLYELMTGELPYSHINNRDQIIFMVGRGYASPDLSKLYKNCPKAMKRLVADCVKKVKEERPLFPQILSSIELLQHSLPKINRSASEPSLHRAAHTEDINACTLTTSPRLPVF
SMILES,inhibition [1] [%],inhibition [2] [%],inhibition [3] [%],inhibition [4] [%],inhibition [5] [%],inhibition [6] [%],inhibition [7] [%],inhibition [8] [%],inhibition [9] [%],inhibition [10] [%],inhibition [11] [%],inhibition [12] [%],inhibition [13] [%],inhibition [14] [%],inhibition [15] [%],inhibition [16] [%],inhibition [17] [%],inhibition [18] [%],inhibition [19] [%],inhibition [20] [%]
Cc1nnc(-c2ccc(C)c(-c3ccc(C(=O)NCc4ccc(Cl)cc4)cc3)c2)o1,-3.75,4.76,1.82,2.48,2.52,2.13,0.77,2.22,-3.78,2.85,3.57,2.58,5.29,-3.27,5.55,4.07,6.27,3.85,8.41,
O=C1NC(=O)C(c2cccc(Cl)c2)=C1Nc1ccc(Cl)c(C(=O)O)c1,1.23,5.15,1.19,2.61,7.03,3.91,0.25,-6.52,-1.23,1.77,2.5,4.03,6,2.76,5.48,2.76,6.61,4.77,2.73,4.89
COc1ccc2ncn(-c3cc(O[C@H](C)c4ccccc4Cl)c(C(N)=O)s3)c2c1,-2.23,2.3,3.06,0.27,3.7,-1.31,4.52,2.46,-5.78,3.88,3.45,1.1,0.5,0.58,5.68,4.96,3.17,3.29,0.5,-4.58
NC(=O)Cc1ccccc1Oc1nccc(-c2c(-c3ccc(F)cc3)ncn2C2CCNCC2)n1,0.51,0.84,2.97,0.07,0.23,-1.59,1.61,-3.58,-2.45,0.04,-0.3,1.2,2.44,-4.81,3.8,6.06,3.3,4.77,-0.15,2.88
CN(c1ccc(NC(=O)Nc2c(Cl)cccc2Cl)cc1)c1ccnc(Nc2cccc(CS(C)(=O)=O)c2)n1,2.06,24.3,51.9,38.5,51,78.2,84.9,28.2,1.51,4.61,17.4,17.6,28.2,9.82,1.79,4.11,2.49,5.8,0.7,4.97
NS(=O)(=O)c1ccc(Nc2cc(-c3ccc(O)c(F)c3)n[nH]2)cc1,0.53,0.78,13.7,2.34,14.3,33.7,79.4,5.5,5.71,8.31,52.3,-3.77,11.7,,-4.38,-2.42,-4.83,-3.52,-4.11,
COc1cc(N2CCN(C(C)C)CC2)ccc1Nc1nc(Nc2ccc(F)cc2C(=O)NC[C@@H](O)CO)c2cc[nH]c2n1,-2.11,4.37,1.14,1.41,1.28,1.53,2.54,0.41,-2.95,2.87,5.76,1.99,12.3,5.52,6.98,5.88,7.48,4.83,-2.46,-0.52
